# Results from PubChem BioAssay.
# Values joined by “and” are separate entries in the source; they are usually repeats but may differ in a detail not shown here. Equal values may be shown once. Results filed as inconclusive are left out. Active and inactive are the calls of the source.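 The calls were made as follows, unless noted: active = inhibition above the screen-wide mean plus 3 SD, about 51%; inactive = the rest.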
# Tests used:
# [1] = rapamycin-like changes in RPL19A-GFP expression – cell-based, S. cerevisiae, multiplex flow cytometry, primary screen (AID 1862; in the data active = percent of DMSO control GFP below about 86%;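 also: lower values mimic rapamycin by blocking the RPL19A rise seen in DMSO cells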); settings: S. cerevisiae RPL19A-GFP strain, flow cytometry fluorescence, 3 h; at 10 µM; stronger effect = lower value
# [2] = TOR pathway GLN3 branch reporter MEP2-GFP changes – S. cerevisiae, multiplex flow cytometry, primary screen (AID 1867;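 active = GFP response, as percent of the DMSO control, above the screen-wide mean plus 3 SD, about 139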;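 also: median GFP channel fluorescence of barcode-gated MEP2-GFP cells measured by flow cytometry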); settings: S. cerevisiae MEP2-GFP strain, 3 h, at 10 µM, stronger effect = higher value, 100% means same as DMSO wells
# [3] = TOR pathway RTG branch CIT2 reporter changes – S. cerevisiae, GFP fusion, multiplex flow cytometry, primary screen (AID 1870;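 active = percent response above a set limit, the screen-wide mean plus 3 SD, cut at about 130% in these data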;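 also: barcoded CIT2-GFP strain pooled with four other GFP strains with rapamycin as positive control; median GFP fluorescence per well over plate mean of DMSO wells so 100% = DMSO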); settings: S. cerevisiae CIT2-GFP expression, 3 h, at 10 µM, stronger effect = higher value
# [4] = TOR pathway LAP4-GFP level changes – S. cerevisiae, multiplex flow cytometry, primary screen (AID 1873;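 active = GFP signal, as percent of the solvent control, above the screen mean plus 3 SD, about 149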); settings: S. cerevisiae LAP4-GFP expression, 3 h, at 10 µM, stronger effect = higher value
# [5] = yeast AGP1-GFP level changes, GLN3 branch – cell-based, multiplex flow cytometry, S. cerevisiae, primary screen (AID 1887;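 active = GFP signal above the screen-wide mean plus 3 SD, that is over about 124.5% of the solvent control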;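 also: AGP1-GFP fusion strain of S. cerevisiae within a five-strain barcoded multiplex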); settings: 3 h, at 10 µM, stronger effect = higher value
# [6] = reduced mouse 2C T cell binding to pMHC/ICAM-1 vesicles – MLPCN validation set, flow cytometry, LFA-1/ICAM-1 modulator project, pilot screen (AID 2523;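 active = response below a set limit, under 55% cells CD8-positive and vesicle-bound, and CD8 cells' 90th-percentile brightness under 279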;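 as to vesicle binding response: mean PE anti-B7-1 fluorescence of CD8+ cells relative to row control; 100% = QL9-loaded vesicles with DMSO vehicle in the same plate row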); settings: 2C mouse CD8+ T cells, at 7 µM, stronger effect = lower value; double positive events: measured here: CD8+/vesicle+ event percentage
# [7] = biological target: Integrin beta-1 (Homo sapiens) + Integrin alpha-4 (Homo sapiens) (UniProt P13612+P05556); assay: alpha4beta1 integrin LIBS antibody binding reduction – U937 cells, HUTS-21 mAb, flow cytometry, validation set, VLA-4 allosteric modulator project, pilot screen (AID 2674;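 active = inhibition above 50%, about 3 SD of the validation set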;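 also: antibody binding induced by the VLA-4 ligand LDV present at three times its Kd; 0% = LDV ligand with antibody and no compound and 100% = antibody without LDV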); settings: HUTS-21 LIBS mAb binding, at 6.7 µM, stronger effect = higher value, binding induced by LDV ligand
# [8] = calorie-restriction mimetic ROS inhibitors, yeast – validation compound set, pilot screen (AID 2706;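 active = superoxide response below 65% of plate, a cut near 3 SD across the whole screen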;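 also: yeast exposed to compound for one week at 30 degrees C before staining; 100% = mean of all compound wells on the same plate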); settings: S. cerevisiae aging, superoxide DHE fluorescence; at 10 µM; stronger effect = lower value
# [9] = biological target: Beta-adrenergic receptor kinase 1 (Homo sapiens) (UniProt P25098); assay: GRK2 binders displacing RNA aptamer, biochemical, validation, human GRK2, bead flow cytometry (AID 488806;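 active = aptamer binding inhibition above 30%, about 3 SD of noise from non-fluorescent compounds; inactive = inhibition at or below 30%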); settings: bead-bound GRK2, FAM-aptamer displacement, at 10 µM, stronger effect = higher value
# [10] = biological target: Beta-2 adrenergic receptor (Homo sapiens) (UniProt P07550); assay: agonist-induced loss of surface beta2AR – cell-based, FAP fluorogen, flow cytometry, validation set, pilot screen (AID 504459;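 active = percent response above 42, roughly 3 SD of non-fluorescent test compounds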;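 also: agonist-driven loss of surface beta2AR via internalization measured by FAP dye flow cytometry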); settings: Am2.2-beta2AR cells, at 10 µM, stronger effect = higher value
# [11] = biological target: AP-2 complex subunit beta (Homo sapiens) (UniProt P63010); assay: beta-arrestin/AP2 interaction blockers – biochemical, validation set, GST-AP2 beads, flow cytometry, pilot screen (AID 504541;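 active = inhibition above 54%, about 3 SD of non-fluorescent compounds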;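 also: AP2 carries R879A mutation and is captured from E. coli lysate; bead-bound FITC arrestin peptide fluorescence measuring arrestin peptide binding to AP2; 0% = DMSO wells and 100% = excess unlabeled arrestin peptide control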); settings: FITC arrestin peptide, at 10 µM, stronger effect = higher value, AP2 beta2 appendage fragment, R879A mutant
# [12] = cytosolic pH regulators acting via V-ATPase – S. cerevisiae, pHLuorin, HTS validation (AID 504600; in the data active = response above about 15%;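 also: plate controls were DMSO for no effect and reference compound for full effect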); settings: V-ATPase proton transport, at 10 µM, stronger effect = higher value
# [13] = tested on: anti-desmoglein-3 scFv antibody binding to human DSG3; assay: blockers of pathogenic pemphigus antibody–desmoglein-3 binding – biochemical, validation compound set, bead-based, flow cytometry, pilot screen (AID 588368;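 active = binding below the plate cutoff, the plate median minus 3 SD, with a reading above zero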;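 also: signal is the median channel fluorescence of bead-bound GFP antibody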); settings: Protein G beads, DSG3-Fc, scFv-GFP binding, at 10 µM, stronger effect = lower value
# [14] = Nile Red efflux blockade in pump-expressing yeast – validation compound set, multiplex, phenotypic, pilot screen (AID 588506;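 active = efflux inhibition above 0.42, the validation set average plus 4 SD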;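 also: Nile Red retained in cells so higher fluorescence means more efflux inhibition; 0 = negative control wells and 1 = enniatin B 25 µM full block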); settings: S. cerevisiae pump-expressing triplex, Nile Red efflux flow cytometry; at 10 µM; stronger effect = higher value; the pumps come from Candida albicans
# [15] = biological target: ATP-binding cassette sub-family B member 6 (Homo sapiens) (UniProt Q9NP58); assay: blockers of ABCB6-driven porphyrin uptake – K562-ABCB6 cells, flow cytometry, validation set, pilot screen (AID 588550); settings: K562-ABCB6 porphyrin accumulation, 1 h, at 10 µM, stronger effect = higher value;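 also: 0% = DMSO wells and 100% = benzethonium chloride 70 µM positive control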
# [16] = AML differentiation inducers, ER-HoxA9 marrow cells – cell-based, GFP/MAC1 double positive, flow cytometry, validation set, primary screen (AID 588685;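 active = differentiation response of at least 50%, scaled between solvent and reference control, from cells with both markers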;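 also: compound exposure lasts four days before antibody staining and flow analysis; 0% = DMSO wells and 100% = 5 µM fulvestrant positive control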); settings: stronger effect = higher value, normalized: vehicle 0, fulvestrant 100
# Chain of Beta-2 adrenergic receptor (Homo sapiens) (P07550 whole entry, looked up): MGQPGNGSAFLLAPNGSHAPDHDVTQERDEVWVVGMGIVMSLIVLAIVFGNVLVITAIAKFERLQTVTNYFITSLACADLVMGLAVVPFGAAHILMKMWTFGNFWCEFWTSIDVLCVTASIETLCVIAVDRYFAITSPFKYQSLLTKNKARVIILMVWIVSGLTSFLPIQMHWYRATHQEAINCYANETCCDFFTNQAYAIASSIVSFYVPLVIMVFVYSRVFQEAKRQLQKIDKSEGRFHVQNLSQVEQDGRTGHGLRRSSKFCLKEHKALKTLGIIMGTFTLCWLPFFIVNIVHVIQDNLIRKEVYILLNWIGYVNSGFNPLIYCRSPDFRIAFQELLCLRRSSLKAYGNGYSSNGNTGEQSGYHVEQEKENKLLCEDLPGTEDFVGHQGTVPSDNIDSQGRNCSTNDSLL
# Chain of ATP-binding cassette sub-family B member 6 (Homo sapiens) (Q9NP58 whole entry, looked up): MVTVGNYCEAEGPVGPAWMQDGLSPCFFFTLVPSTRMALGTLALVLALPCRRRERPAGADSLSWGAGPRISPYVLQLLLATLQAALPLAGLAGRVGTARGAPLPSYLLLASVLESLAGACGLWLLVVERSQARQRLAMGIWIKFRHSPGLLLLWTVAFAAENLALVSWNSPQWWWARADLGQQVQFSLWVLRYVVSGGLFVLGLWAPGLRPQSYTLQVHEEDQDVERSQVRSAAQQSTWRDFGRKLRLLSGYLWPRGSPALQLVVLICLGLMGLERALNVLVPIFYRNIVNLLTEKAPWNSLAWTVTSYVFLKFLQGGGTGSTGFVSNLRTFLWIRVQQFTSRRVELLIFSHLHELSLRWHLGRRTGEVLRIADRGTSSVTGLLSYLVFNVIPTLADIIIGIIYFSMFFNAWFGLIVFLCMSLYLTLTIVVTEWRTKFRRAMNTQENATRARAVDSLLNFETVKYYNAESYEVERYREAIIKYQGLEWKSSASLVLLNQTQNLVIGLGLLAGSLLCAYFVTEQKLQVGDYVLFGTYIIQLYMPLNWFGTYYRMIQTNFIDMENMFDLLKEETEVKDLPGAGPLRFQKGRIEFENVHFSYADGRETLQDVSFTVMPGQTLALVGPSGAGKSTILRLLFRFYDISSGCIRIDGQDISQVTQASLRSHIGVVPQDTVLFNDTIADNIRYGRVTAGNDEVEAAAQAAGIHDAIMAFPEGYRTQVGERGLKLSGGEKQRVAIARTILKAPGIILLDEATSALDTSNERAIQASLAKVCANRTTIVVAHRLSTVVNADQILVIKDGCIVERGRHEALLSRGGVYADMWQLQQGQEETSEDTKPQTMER
# Chain of Beta-adrenergic receptor kinase 1 (Homo sapiens) (P25098 whole entry, looked up): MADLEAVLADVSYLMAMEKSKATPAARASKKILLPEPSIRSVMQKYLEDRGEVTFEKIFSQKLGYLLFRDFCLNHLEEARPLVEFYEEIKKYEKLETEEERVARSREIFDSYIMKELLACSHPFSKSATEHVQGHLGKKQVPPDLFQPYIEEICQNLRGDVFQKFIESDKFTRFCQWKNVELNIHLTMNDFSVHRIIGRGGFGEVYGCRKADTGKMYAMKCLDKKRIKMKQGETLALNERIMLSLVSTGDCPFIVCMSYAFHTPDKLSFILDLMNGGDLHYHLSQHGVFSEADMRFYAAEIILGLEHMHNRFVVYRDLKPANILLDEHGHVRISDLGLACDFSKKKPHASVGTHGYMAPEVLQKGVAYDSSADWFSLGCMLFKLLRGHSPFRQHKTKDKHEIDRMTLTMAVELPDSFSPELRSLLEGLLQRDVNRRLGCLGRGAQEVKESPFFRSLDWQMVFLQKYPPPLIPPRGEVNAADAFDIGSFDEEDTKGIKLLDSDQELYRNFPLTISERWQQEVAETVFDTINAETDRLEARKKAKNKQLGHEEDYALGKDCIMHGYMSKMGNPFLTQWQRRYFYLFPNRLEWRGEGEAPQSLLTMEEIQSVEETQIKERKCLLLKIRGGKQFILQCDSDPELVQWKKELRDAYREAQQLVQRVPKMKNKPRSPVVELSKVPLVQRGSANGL
# Chain of Integrin beta-1 (Homo sapiens) + Integrin alpha-4 (Homo sapiens) (P05556 whole entry, looked up): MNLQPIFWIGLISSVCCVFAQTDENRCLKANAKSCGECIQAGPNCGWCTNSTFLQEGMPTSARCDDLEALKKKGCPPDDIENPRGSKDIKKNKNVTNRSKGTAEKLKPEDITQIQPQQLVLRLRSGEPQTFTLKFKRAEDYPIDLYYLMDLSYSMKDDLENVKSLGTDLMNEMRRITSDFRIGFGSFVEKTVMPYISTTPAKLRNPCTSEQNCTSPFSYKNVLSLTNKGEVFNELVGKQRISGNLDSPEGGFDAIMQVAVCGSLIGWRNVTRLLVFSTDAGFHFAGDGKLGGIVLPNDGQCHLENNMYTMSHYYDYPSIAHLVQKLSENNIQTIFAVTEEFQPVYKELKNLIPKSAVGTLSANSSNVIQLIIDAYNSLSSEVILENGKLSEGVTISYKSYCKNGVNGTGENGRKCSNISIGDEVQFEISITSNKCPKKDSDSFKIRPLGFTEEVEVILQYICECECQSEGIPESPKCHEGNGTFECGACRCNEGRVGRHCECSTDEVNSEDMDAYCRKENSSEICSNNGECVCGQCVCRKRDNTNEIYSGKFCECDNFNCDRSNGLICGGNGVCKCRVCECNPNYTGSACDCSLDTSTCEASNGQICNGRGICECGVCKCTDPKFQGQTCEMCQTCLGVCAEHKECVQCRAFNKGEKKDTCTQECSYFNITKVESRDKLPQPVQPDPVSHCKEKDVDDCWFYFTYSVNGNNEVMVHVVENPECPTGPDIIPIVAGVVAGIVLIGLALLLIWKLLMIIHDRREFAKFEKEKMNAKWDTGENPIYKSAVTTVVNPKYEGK
# Chain of Integrin beta-1 (Homo sapiens) + Integrin alpha-4 (Homo sapiens) (P13612 whole entry, looked up): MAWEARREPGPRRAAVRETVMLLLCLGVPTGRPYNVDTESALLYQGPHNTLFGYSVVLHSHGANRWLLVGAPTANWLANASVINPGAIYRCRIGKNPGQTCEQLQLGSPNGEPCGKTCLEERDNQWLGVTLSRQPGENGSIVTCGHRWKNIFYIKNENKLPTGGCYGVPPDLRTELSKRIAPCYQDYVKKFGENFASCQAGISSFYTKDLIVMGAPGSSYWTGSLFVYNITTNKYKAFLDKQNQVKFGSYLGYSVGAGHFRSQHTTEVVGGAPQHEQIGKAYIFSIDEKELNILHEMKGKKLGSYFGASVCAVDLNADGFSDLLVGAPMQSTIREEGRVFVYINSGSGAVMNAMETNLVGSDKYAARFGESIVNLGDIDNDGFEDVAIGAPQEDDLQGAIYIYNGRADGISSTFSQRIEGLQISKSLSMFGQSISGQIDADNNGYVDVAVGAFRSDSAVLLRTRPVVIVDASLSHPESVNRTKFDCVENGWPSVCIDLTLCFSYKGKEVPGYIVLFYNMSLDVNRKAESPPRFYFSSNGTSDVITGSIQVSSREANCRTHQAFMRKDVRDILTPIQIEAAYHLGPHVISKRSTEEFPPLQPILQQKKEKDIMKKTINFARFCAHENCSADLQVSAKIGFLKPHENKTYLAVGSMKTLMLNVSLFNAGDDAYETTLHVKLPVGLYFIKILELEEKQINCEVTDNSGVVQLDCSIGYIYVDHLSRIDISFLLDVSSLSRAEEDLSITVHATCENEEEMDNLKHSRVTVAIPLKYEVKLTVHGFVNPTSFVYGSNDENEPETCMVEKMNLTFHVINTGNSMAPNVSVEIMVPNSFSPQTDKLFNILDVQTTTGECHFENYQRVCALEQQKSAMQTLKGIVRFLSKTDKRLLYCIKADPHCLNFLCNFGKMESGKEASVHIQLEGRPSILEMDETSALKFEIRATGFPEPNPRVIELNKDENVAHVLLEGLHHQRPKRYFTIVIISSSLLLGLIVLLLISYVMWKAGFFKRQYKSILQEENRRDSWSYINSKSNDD
# Chain of AP-2 complex subunit beta (Homo sapiens) (P63010 whole entry, looked up, the tested form may be a part, one chain of several): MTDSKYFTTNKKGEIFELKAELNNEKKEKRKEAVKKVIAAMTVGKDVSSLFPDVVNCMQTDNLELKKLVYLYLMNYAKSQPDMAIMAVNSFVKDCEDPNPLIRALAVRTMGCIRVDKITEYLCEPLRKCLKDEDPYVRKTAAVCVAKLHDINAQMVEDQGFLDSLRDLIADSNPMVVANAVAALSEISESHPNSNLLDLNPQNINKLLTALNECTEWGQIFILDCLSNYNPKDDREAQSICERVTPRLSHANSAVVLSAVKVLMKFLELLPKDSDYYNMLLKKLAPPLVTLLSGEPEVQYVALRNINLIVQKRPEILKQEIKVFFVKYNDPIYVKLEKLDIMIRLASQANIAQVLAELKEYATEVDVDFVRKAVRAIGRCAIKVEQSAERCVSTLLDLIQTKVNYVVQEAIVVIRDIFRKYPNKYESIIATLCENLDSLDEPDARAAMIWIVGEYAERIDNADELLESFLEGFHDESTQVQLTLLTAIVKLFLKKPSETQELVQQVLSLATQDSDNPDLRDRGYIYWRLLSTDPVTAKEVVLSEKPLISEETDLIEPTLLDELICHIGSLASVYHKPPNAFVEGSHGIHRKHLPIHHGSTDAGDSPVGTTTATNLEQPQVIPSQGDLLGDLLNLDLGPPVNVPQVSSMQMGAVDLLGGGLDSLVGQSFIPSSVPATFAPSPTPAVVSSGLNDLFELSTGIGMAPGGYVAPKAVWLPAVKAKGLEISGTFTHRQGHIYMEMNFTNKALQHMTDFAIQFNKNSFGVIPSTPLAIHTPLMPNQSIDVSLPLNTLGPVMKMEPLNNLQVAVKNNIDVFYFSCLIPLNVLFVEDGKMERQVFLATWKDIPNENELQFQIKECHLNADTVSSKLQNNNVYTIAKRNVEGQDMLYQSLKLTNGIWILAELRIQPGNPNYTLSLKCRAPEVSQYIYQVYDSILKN
SMILES,percent of DMSO control GFP [1],GFP response vs DMSO [2],percent response of DMSO control [3],GFP response vs DMSO [4],"GFP response, % of DMSO [5]",double positive events [6],vesicle binding response [6],inhibition [7],superoxide response (% of plate) [8],aptamer binding inhibition [9],response [10],inhibition [11],response [12],binding (% of control) [13],efflux inhibition (fraction of control) [14],inhibition [15],differentiation response [16]
C=CC1=C(C(=O)O)N2C(=O)C(NC(=O)Cc3ccccc3)C2SC1 (stereo not drawn),101% (inactive),103% (inactive),105% (inactive),82.8% (inactive),100% (inactive),62%,134% (inactive),13.2% (inactive),96.1% (inactive),86% (active),0.41% (inactive),15.3% (inactive),1.11% (inactive),101% (inactive),0.01 (inactive),7% (inactive),-31.2% (inactive)
Cc1ccc2ncnc(NCCCCCC(=O)O)c2c1,105% (inactive),103% (inactive),105% (inactive),106% (inactive),108% (inactive),64.6%,130% (inactive),8.29% (inactive),114% (inactive),-1% (inactive),0.4% (inactive),13.1% (inactive),5.01% (inactive),101% (inactive),0.135 (inactive),4% (inactive),-14.8% (inactive)
CN(C)CCC(c1ccc(Cl)cc1)c1ccccn1 (stereo not drawn),99% (inactive),120% (inactive),108% (inactive),78.7% (inactive),87.5% (inactive),56.3%,215% (inactive),-7.12% (inactive),94% (inactive),-7% (inactive),-9.09% (inactive),4.35% (inactive),18.1% (active),107% (inactive),0.05 (inactive),7% (inactive),37.7% (inactive)
O=C(c1cccc2ccccc12)C1CCCN(C(=O)CCN2CCCO2)C1 (stereo not drawn),104% (inactive),98.3% (inactive),109% (inactive),105% (inactive),106% (inactive),62.4%,377% (inactive),7.85% (inactive),90.5% (inactive),0% (inactive),-9.24% (inactive),-0.89% (inactive),2.67% (inactive),96.4% (inactive),-0.32 (inactive),4% (inactive),-0.73% (inactive)
NCCc1cnc[nH]1,89.8% (inactive) and 102% (inactive),129% (inactive) and 104% (inactive),101% (inactive) and 102% (inactive),78.7% (inactive) and 113% (inactive),84.5% (inactive) and 117% (inactive),55.6% and 61.9%,192% (inactive) and 166% (inactive),-33.3% (inactive) and -35.2% (inactive),105% (inactive) and 109% (inactive),3% (inactive) and 0% (inactive),-15.1% (inactive) and -30.5% (inactive),-4.51% (inactive) and -1.77% (inactive),25.1% (active) and 47.3% (active),105% (inactive) and 106% (inactive),0.09 (inactive) and 0.04 (inactive),5% (inactive) and -3% (inactive),-5.73% (inactive) and -4.99% (inactive)
COCCN(CCOC)Cc1c(C)[nH]c2c(C)c(C)ccc2c1=O,103% (inactive),108% (inactive),97.6% (inactive),93.7% (inactive),102% (inactive),63.2%,132% (inactive),-2.43% (inactive),99.3% (inactive),0% (inactive),4.86% (inactive),-8.42% (inactive),5.64% (inactive),105% (inactive),-0.29 (inactive),-9% (inactive),-10.4% (inactive)
COc1ccc2oc(-c3ccco3)cc(=O)c2c1,103% (inactive),92.4% (inactive),100% (inactive),88% (inactive),83.7% (inactive),59.1%,23.9% (inactive),-8.9% (inactive),96.6% (inactive),3% (inactive),-0.39% (inactive),-28.7% (inactive),2.89% (inactive),100% (inactive),-0.28 (inactive),8% (inactive),-3.4% (inactive)
O=C(O)CCCc1ccccc1,104% (inactive),96.2% (inactive),115% (inactive),76.9% (inactive),99.7% (inactive),61.7%,264% (inactive),-4.6% (inactive),107% (inactive),5% (inactive),-7.69% (inactive),-6% (inactive),2.2% (inactive),96.1% (inactive),0.02 (inactive),19% (inactive),0.24% (inactive)
CCN(CC)C(=O)N1CCN(C)CC1,101% (inactive),106% (inactive),101% (inactive),101% (inactive),108% (inactive),63.6%,158% (inactive),-3.77% (inactive),104% (inactive),-1% (inactive),-0.51% (inactive),7.6% (inactive),0.18% (inactive),103% (inactive),0.72 (active),9% (inactive),-13.3% (inactive)
CCSC(SCC)[C@H](O)[C@@H](O)[C@H](O)[C@H](O)CO,95.5% (inactive),113% (inactive),107% (inactive),74.8% (inactive),93.8% (inactive),58%,218% (inactive),6.46% (inactive),114% (inactive),7% (inactive),-7.81% (inactive),4.05% (inactive),-1.88% (inactive),104% (inactive),0.3 (inactive),6% (inactive),-2.46% (inactive)
CC(C)(C)C(=O)Nc1cccc(OC(F)(F)C(F)Cl)c1 (stereo not drawn),105% (inactive),106% (inactive),105% (inactive),107% (inactive),113% (inactive),66.2%,212% (inactive),25.3% (inactive),105% (inactive),4% (inactive),-32.2% (inactive),8.53% (inactive),18.4% (active),99.5% (inactive),-0.04 (inactive),5% (inactive),11.8% (inactive)
O=C1CC(c2ccc(OCCCCCOc3ccc(C4CC(=O)NC4=O)cc3)cc2)C(=O)N1 (stereo not drawn),105% (inactive),98.3% (inactive),97.8% (inactive),82.8% (inactive),92.9% (inactive),63.3%,1500% (inactive),15.1% (inactive),95% (inactive),3% (inactive),4.67% (inactive),-7.1% (inactive),2.37% (inactive),101% (inactive),0.11 (inactive),11% (inactive),24.7% (inactive)
Cc1cc(C)c(NC(=O)NC(=O)C(Cl)(Cl)Cl)c(C)c1,103% (inactive),97.2% (inactive),101% (inactive),90.7% (inactive),94.2% (inactive),62.2%,464% (inactive),13% (inactive),97.8% (inactive),4% (inactive),-6.36% (inactive),-8.2% (inactive),13.6% (inactive),96.9% (inactive),-0.04 (inactive),-19% (inactive),0.24% (inactive)
COc1cc(CNCCc2ccccc2F)ccc1OCC(=O)N1CCCCC1,98.6% (inactive),104% (inactive),96.7% (inactive),114% (inactive),100% (inactive),57.8%,196% (inactive),-1.79% (inactive),103% (inactive),-1% (inactive),-8.73% (inactive),22.6% (inactive),-3.26% (inactive),98.2% (inactive),-0.35 (inactive),2% (inactive),29.6% (inactive)
O=c1c2[nH]c3ccccc3c2ncn1CCC1=CCCCC1,91.7% (inactive),127% (inactive),103% (inactive),82% (inactive),89.6% (inactive),62.1%,149% (inactive),14.2% (inactive),95.4% (inactive),-3% (inactive),-1.85% (inactive),-5.27% (inactive),0.28% (inactive),101% (inactive),0.01 (inactive),13% (inactive),1.64% (inactive)
Fc1ccccc1CNCCC(Cc1ccccc1)c1ccc2c(c1)OCO2 (stereo not drawn),98.8% (inactive),107% (inactive),96% (inactive),90.2% (inactive),94.9% (inactive),63.8%,99.6% (inactive),8.28% (inactive),104% (inactive),-1% (inactive),14% (inactive),11.7% (inactive),1.06% (inactive),105% (inactive),-0.22 (inactive),4% (inactive),-5.68% (inactive)
COc1cc(CNc2nnnn2C)ccc1OCc1ccc(F)cc1Cl,102% (inactive),101% (inactive),98.2% (inactive),92.3% (inactive),97.2% (inactive),66.7%,150% (inactive),3.98% (inactive),51.5% (active),-1% (inactive),15.7% (inactive),16.9% (inactive),0.17% (inactive),104% (inactive),0.68 (active),7% (inactive),-5.68% (inactive)
O=c1[nH]c(=O)n(C2CCCO2)cc1F (stereo not drawn),93.5% (inactive),117% (inactive),97.9% (inactive),81.4% (inactive),95.6% (inactive),60.9%,137% (inactive),-17.8% (inactive),96.1% (inactive),7% (inactive),-4.34% (inactive),-10.2% (inactive),6.89% (inactive),110% (inactive),0.09 (inactive),14% (inactive),35.2% (inactive)
COc1cc2[nH]c3c(=O)n(CCN4CCOCC4)cnc3c2cc1OC,101% (inactive),96.3% (inactive),101% (inactive),101% (inactive),99.4% (inactive),60.3%,172% (inactive),-7.25% (inactive),98.5% (inactive),3% (inactive),-0.47% (inactive),13.5% (inactive),-1.31% (inactive),102% (inactive),-0.17 (inactive),5% (inactive),4% (inactive)
